DAX1 inh-1 – blocks DAX1 repression of SF-1 activated StAR promoter | HEK293T StAR-luciferase reporter, SF-1/DAX-1 repression relief | inhibition, % at 6.8 µM | actives 1.1% (n = 370,000);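 active = inhibition above the mean over all tested compounds plus 3 SD, cut at about 3.6% in these data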;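 also: 0% = DAX-1 cells with DMSO and 100% = cells lacking DAX-1 with DMSO; higher inhibition means more luminescence from relief of DAX-1 repression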
DAX1 inh-2 – inhibits human nuclear receptor DAX1; P51843; HEK293 Gal4-DAX1 luciferase reporter, luminescence; inhibition, % at 6.75 µM; actives 0.99% (n = 340,000); AID 504766;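 active = inhibition above the mean over all tested compounds plus 3 SD, cut at about 4.2% in these data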;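 also: 0% = DAX1-transfected cells with DMSO and 100% = empty-vector control cells with DMSO; inhibition shows as a rise in luminescence from relieved DAX1 repression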
Target sequence (P51843 207-470 limits assumed): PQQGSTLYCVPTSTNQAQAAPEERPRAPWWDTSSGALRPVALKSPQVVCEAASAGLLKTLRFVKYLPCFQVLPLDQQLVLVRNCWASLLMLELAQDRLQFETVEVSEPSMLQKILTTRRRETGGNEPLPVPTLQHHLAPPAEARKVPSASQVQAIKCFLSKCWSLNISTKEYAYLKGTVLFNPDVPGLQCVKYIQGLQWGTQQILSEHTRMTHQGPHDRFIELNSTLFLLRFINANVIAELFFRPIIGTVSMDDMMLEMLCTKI
hcDAF-12 act – activates DAF-12 receptor from parasite H. contortus; HEK293 hcDAF-12 lit1-tk-luc reporter, luminescence; 0% DMSO, 100% Δ7-dafachronic acid; activation, % at 6.8 µM; actives 1.4% (n = 370,000);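 active = activation above the mean of all tested compounds plus 3 SD, cut at about 5.5% in these data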;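 also: 100% = response to 3 µM Δ7-dafachronic acid high control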
hgDAF-12 ag – agonists of H. glycines DAF-12 nuclear receptor; activation, % at 6.8 µM; actives 1.8% (n = 370,000); HEK293 GAL4-hgDAF12 UAS-luciferase reporter, agonist luminescence; normalized to butyrate control; AID 687014;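 active = activation above a cutoff set at the mean of all screened compounds plus 3 SD, cut at about 10% in these data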;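 also: 0% = DMSO wells and 100% = sodium butyrate wells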
ssDAF-12 act – activators of S. stercoralis DAF-12 nuclear receptor. HEK293 ssDAF-12/GRIP1 lit1-tk-luc reporter, luminescence; % of 3 µM dafachronic acid response. activation, % at 6.8 µM. actives 1% (n = 370,000);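 active = activation above the mean over all tested compounds plus 3 SD, cut at about 0.9% in these data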;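 also: 0% = DMSO-only wells and 100% = 3 µM delta7-dafachronic acid wells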
DAX1 inh confirm – NR0B1 (human) inhibition, confirmation; inhibition, % at 6.8 µM; actives 87% (n = 2,400); AID 652134; HEK293T StAR-promoter luciferase reporter, SF-1/DAX-1 repression; shares compounds with DAX1 inh-1;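 active = inhibition above the average of every tested compound plus 3 SD, cut at about 3.8% in these data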;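 also: 0% = DAX-1 cells with DMSO and 100% = no DAX-1 control cells with DMSO; active compounds raise luminescence by relieving repression of the StAR reporter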
SF1 mutant ctr – counter-screen for DAX1 inhibitors: nonselective inhibitors with SF-1 AF2 mutant; inhibition, % at 6.8 µM; actives 78% (n = 2,400); shares compounds with DAX1 inh-1; HEK293 StAR-luciferase, luminescence;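 active = inhibition above the mean of all tested compounds plus 3 SD, cut at about 3% in these data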;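 also: 0% = DAX-1 transfected cells with DMSO and 100% = cells without DAX-1 with DMSO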
LXRb hcDAF ctr – LXR-beta agonism as hcDAF-12 counter-screen; shares compounds with hcDAF-12 act; HEK293 Gal4-LXR tk-luc reporter, luminescence, 24 h; normalized: DMSO 0%, positive control 100%; activation, % at 6.8 µM; 3,400 tested, under 10 active;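 active = mean percent activation of the reporter above a cutoff set as the average over tested compounds plus their standard deviation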
Target sequence (P55055 whole entry, looked up, the tested form may be a part): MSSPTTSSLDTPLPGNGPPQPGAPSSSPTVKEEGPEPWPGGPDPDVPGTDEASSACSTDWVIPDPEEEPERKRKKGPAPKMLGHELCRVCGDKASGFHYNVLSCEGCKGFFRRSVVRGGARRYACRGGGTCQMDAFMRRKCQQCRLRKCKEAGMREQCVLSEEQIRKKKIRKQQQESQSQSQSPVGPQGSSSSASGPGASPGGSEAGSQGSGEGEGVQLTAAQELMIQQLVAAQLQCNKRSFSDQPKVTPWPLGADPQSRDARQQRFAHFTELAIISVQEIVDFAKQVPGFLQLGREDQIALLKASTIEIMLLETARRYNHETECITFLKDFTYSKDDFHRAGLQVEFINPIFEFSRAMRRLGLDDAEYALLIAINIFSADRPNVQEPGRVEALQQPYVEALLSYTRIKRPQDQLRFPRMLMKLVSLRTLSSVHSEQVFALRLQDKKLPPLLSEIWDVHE
hcDAF12 ag – confirmation of H. contortus DAF-12 agonists; shares compounds with hcDAF-12 act; HEK293 hcDAF-12 lit1-tk-luc reporter, luminescence; % of Δ7-dafachronic acid response; activation, % at 6.8 µM; actives 61% (n = 3,400); AID 743032;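 active = mean activation across triplicate tests above the threshold derived from the earlier primary screen, cut at about 5.5% in these data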;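 also: 0% = DMSO only wells and 100% = 3 µM Δ7-dafachronic acid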
* hit, by the source's call. Sampled rows, rich in hits. Any-hit rate of the full collection: about 4.1%.

How did COc1ccc(-c2cc3ccc(OCC(C)=O)cc3oc2=O)cc1 do in these assays?
DAX1 inh-1: 9.8*; DAX1 inh-2: 3; hcDAF-12 act: 5.8*; hgDAF-12 ag: 11*; ssDAF-12 act: 0; DAX1 inh confirm: 6.5*; SF1 mutant ctr: 4.5*

How did O=C(c1ccc2oc(CCc3ccccc3)nc2c1)N1CCC(O)CC1 do in these assays?
DAX1 inh-1: 8.1*; DAX1 inh-2: 1; hcDAF-12 act: 8.2*; hgDAF-12 ag: 11*; ssDAF-12 act: 0; DAX1 inh confirm: 13*; SF1 mutant ctr: 4.9*; LXRb hcDAF ctr: 1; hcDAF12 ag: 6.9*

Results for Cc1ccc2oc(C(=O)Nc3cc(C)on3)c(C)c2c1 ?
DAX1 inh-1: 5.5*; DAX1 inh-2: 3; hcDAF-12 act: 11*; hgDAF-12 ag: 11*; ssDAF-12 act: 2.5*; DAX1 inh confirm: 13*; SF1 mutant ctr: 8.0*; LXRb hcDAF ctr: 2; hcDAF12 ag: 14*

Results for Cc1ccc2nc(CSc3nc(C)ccc3C#N)[nH]c2c1 ?
DAX1 inh-1: 6.0*; DAX1 inh-2: 0; hcDAF-12 act: 19*; hgDAF-12 ag: 18*; ssDAF-12 act: 1.4*; DAX1 inh confirm: 16*; SF1 mutant ctr: 6.2*; LXRb hcDAF ctr: 2; hcDAF12 ag: 26*

Results for Cn1c(C(=O)N2CCCC(C(=O)O)C2)cc2sccc21 (stereo unspecified) ?
DAX1 inh-1: 0; DAX1 inh-2: 0; hcDAF-12 act: 1; hgDAF-12 ag: 0; ssDAF-12 act: -1

How did COC(=O)C(Cc1c[nH]c2ccccc12)NC(=O)c1ccc2nc[nH]c2c1 (stereo unspecified) do in these assays?
DAX1 inh-1: 8.7*; DAX1 inh-2: 4.5*; hcDAF-12 act: 8.3*; hgDAF-12 ag: 14*; ssDAF-12 act: 2.1*; DAX1 inh confirm: 13*; SF1 mutant ctr: 6.0*; LXRb hcDAF ctr: 1; hcDAF12 ag: 6.9*

How did C/C(=C\C(=O)c1ccccc1)NNc1nc2ccccc2s1 do in these assays?
DAX1 inh-1: 0; DAX1 inh-2: 0; hcDAF-12 act: 3; hgDAF-12 ag: -4; ssDAF-12 act: -1

What do the screens show for `C/C(=N/Nc1ncc(Br)cn1)c1ccc([N+](=O)[O-])cc1`?
DAX1 inh-1: 0; DAX1 inh-2: 3; hcDAF-12 act: 1; hgDAF-12 ag: 2; ssDAF-12 act: -1

What do the screens show for `O=C(CSc1nnc(-c2cccnc2)n1Cc1ccco1)Nc1ccc(F)cc1Cl`?
DAX1 inh-1: -1; hcDAF-12 act: -2; hgDAF-12 ag: -4; ssDAF-12 act: -2

What do the screens show for `O=C(O)C1C2CCC(C2)C1C(=O)Nc1nc2ccccc2s1` (stereo unspecified)?
DAX1 inh-1: 1; DAX1 inh-2: 1; hcDAF-12 act: 1; hgDAF-12 ag: 3; ssDAF-12 act: 0

How did COc1ccc(Cn2c(=O)[nH]c3cc(C(=O)NCc4ccc5c(c4)OCO5)ccc3c2=O)cc1 do in these assays?
DAX1 inh-1: 0; DAX1 inh-2: -1; hcDAF-12 act: -3; hgDAF-12 ag: 0; ssDAF-12 act: -1

What do the screens show for `C/C(=N\Nc1ccc(C(=O)O)cc1)c1ccc(Br)cc1`?
DAX1 inh-1: 5.1*; DAX1 inh-2: -3; hcDAF-12 act: 12*; hgDAF-12 ag: 19*; ssDAF-12 act: 1; DAX1 inh confirm: 16*; SF1 mutant ctr: 5.3*; LXRb hcDAF ctr: 2; hcDAF12 ag: 14*

What do the screens show for `Cc1ccc(C(=O)/C=C/Nc2ccccc2C(N)=O)cc1`?
DAX1 inh-1: 4.7*; DAX1 inh-2: -2; hcDAF-12 act: 7.0*; hgDAF-12 ag: 12*; ssDAF-12 act: 1.8*; DAX1 inh confirm: 12*; SF1 mutant ctr: 7.0*; LXRb hcDAF ctr: 2; hcDAF12 ag: 7.0*

How did c1ccc(-c2cn3c(n2)-c2ccccc2C3)cc1 do in these assays?
DAX1 inh-1: 5.7*; DAX1 inh-2: -3; hcDAF-12 act: 21*; hgDAF-12 ag: 15*; ssDAF-12 act: 3.8*; DAX1 inh confirm: 11*; SF1 mutant ctr: 5.8*; LXRb hcDAF ctr: 1; hcDAF12 ag: 22*

Results for CC1Cc2ccccc2N1C(=O)CSc1nc2ccccc2s1 (stereo unspecified) ?
DAX1 inh-1: -1; DAX1 inh-2: 1; hcDAF-12 act: -1; hgDAF-12 ag: 0; ssDAF-12 act: -1

What do the screens show for `CC(C)C[C@H]1COc2cc(Br)ccc2S(=O)(=O)N1Cc1cn(Cc2ccc(C(F)(F)F)cc2)nn1`?
DAX1 inh-1: 0; hcDAF-12 act: -1; hgDAF-12 ag: -1; ssDAF-12 act: -1

What do the screens show for `COc1ccc(CN2CCNC(=O)C2CC(=O)NCCc2nc(C)c(C)s2)c(OC)c1` (stereo unspecified)?
DAX1 inh-1: 0; DAX1 inh-2: -1; hcDAF-12 act: -1; hgDAF-12 ag: 2; ssDAF-12 act: -1

How did COC(=O)c1ccc2nc(-c3ccc4c(c3)OCO4)cn2c1 do in these assays?
DAX1 inh-1: 10*; DAX1 inh-2: -3; hcDAF-12 act: 7.1*; hgDAF-12 ag: 17*; ssDAF-12 act: 1.7*; DAX1 inh confirm: 8.9*; SF1 mutant ctr: 0; LXRb hcDAF ctr: 1; hcDAF12 ag: 6.4*

What do the screens show for `Fc1ccc2nc3[nH]c4ccccc4c3nc2c1`?
DAX1 inh-1: 4.8*; DAX1 inh-2: 3; hcDAF-12 act: 9.0*; hgDAF-12 ag: 12*; ssDAF-12 act: 1; DAX1 inh confirm: 14*; SF1 mutant ctr: 8.5*; LXRb hcDAF ctr: 2; hcDAF12 ag: 11*

How did Cc1ccnc(NC(=O)/C=C/c2ccccc2Cl)c1 do in these assays?
DAX1 inh-1: 5.3*; DAX1 inh-2: -3; hcDAF-12 act: 8.9*; hgDAF-12 ag: 13*; ssDAF-12 act: 1.4*; DAX1 inh confirm: 8.6*; SF1 mutant ctr: 4.7*; LXRb hcDAF ctr: 2; hcDAF12 ag: 9.3*

Results for CC1CC(c2ccccc2)n2nc(NC(=O)c3ccco3)nc2N1 (stereo unspecified) ?
DAX1 inh-1: 0; DAX1 inh-2: 0; hcDAF-12 act: -2; hgDAF-12 ag: 0; ssDAF-12 act: -1

What do the screens show for `COc1ccc(C2=Nc3ccccc3N(C(=O)Cc3cc(OC)cc(OC)c3)C2C(=O)NC(C)C)cc1` (stereo unspecified)?
DAX1 inh-1: 6.0*; hcDAF-12 act: 6.7*; hgDAF-12 ag: 12*; ssDAF-12 act: 0.9*; DAX1 inh confirm: 9.8*; SF1 mutant ctr: 6.4*; LXRb hcDAF ctr: 1; hcDAF12 ag: 5.7*
